About 79,000 compounds went through this panel and 15% of them were active in at least one assay; those are over-represented in the sample as a whole. The source made the active and inactive calls. Cut-off read from the data, not from the text of the source: active = growth inhibition above about 70%; inactive = the rest.
Tests used:
[1] = NCI Yeast Anticancer Drug Screen. Data for the rad52 strain (AID 147);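 note: 0% = growth of vehicle-treated control cultures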; conditions: S. cerevisiae rad52 mutant growth inhibition, active compounds read high
Procedure, shortened: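 Screen used a yeast mutant impaired in DNA repair. After compound exposure, growth was measured. Values reflect inhibition compared with vehicle-treated cells.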

[2] = NCI Yeast Anticancer Drug Screen. Data for the wt1 strain (AID 149);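 note: 0% = growth of vehicle-treated wt1 cultures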; conditions: S. cerevisiae wt1 strain (SPY 50644) growth inhibition, active compounds read high
Procedure, shortened: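 Yeast wt1 strain exposed to compounds; growth inhibition measured relative to vehicle-treated controls.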

[3] = NCI Yeast Anticancer Drug Screen. Data for the rad50EPP+ strain (AID 151);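 note: 0% = growth of vehicle-treated control cultures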; conditions: S. cerevisiae rad50 mutant strain, active compounds read high
Procedure, shortened: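 Exposing the rad50EPP+ strain to each compound, growth was compared with vehicle-only cultures to give inhibition.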

[4] = NCI Yeast Anticancer Drug Screen. Data for the rad50 strain (AID 155);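 note: 0% = growth of vehicle-only cultures of the same strain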; conditions: S. cerevisiae rad50 strain growth inhibition, active compounds read high
Procedure, shortened: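 Yeast carrying a defined DNA repair defect were exposed to test compounds, and growth was compared with vehicle-treated controls to give percent inhibition.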

[5] = NCI Yeast Anticancer Drug Screen. Data for the mec2-1 strain (AID 157); conditions: S. cerevisiae mec2-1 strain, active compounds read high
Procedure, shortened: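 Readout is yeast growth inhibition, normalised to vehicle-treated controls, in the mec2-1 strain exposed to compound.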

[6] = NCI Yeast Anticancer Drug Screen. Data for the rad14 strain (AID 159);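 note: 0% = growth of vehicle-treated control cultures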; conditions: S. cerevisiae rad14 strain growth inhibition, active compounds read high
Procedure, shortened: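 Yeast cells carrying a defined DNA-repair defect were exposed to compounds, and growth inhibition was calculated relative to vehicle-treated control cultures.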

[7] = NCI Yeast Anticancer Drug Screen. Data for the sgs1 mgt1 strain (AID 161);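 note: 0% = growth of cultures given vehicle only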; conditions: S. cerevisiae sgs1 mgt1 strain, active compounds read high
Procedure, shortened: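 Yeast cells carrying a defined DNA-repair defect were exposed to test compounds. Growth inhibition was measured relative to vehicle-treated controls.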

[8] = NCI Yeast Anticancer Drug Screen. Data for the CLN2oe strain (AID 163);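 note: 0% = growth of vehicle-only control cultures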; conditions: S. cerevisiae CLN2oe strain, active compounds read high
Procedure, shortened: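 Values reflect how much compound exposure reduced yeast growth, referenced to vehicle-exposed cells. Assay organism is a strain with a defined genetic change affecting cell-cycle control.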

[9] = NCI Yeast Anticancer Drug Screen. Data for the cln2 rad14 strain (AID 165);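 note: 0% = growth equal to vehicle treated cultures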; conditions: S. cerevisiae cln2 rad14 strain, active compounds read high
Procedure, shortened: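 Relative to vehicle controls, growth inhibition of compound-treated cln2 rad14 yeast was recorded.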

[10] = NCI Yeast Anticancer Drug Screen. Data for the bub3 strain (AID 167); conditions: S. cerevisiae bub3 mutant strain, active compounds read high
Procedure, shortened: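 Compounds were applied to a genetically altered yeast strain carrying a cell-cycle control defect. Growth inhibition was scored against vehicle-treated controls.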

[11] = NCI Yeast Anticancer Drug Screen. Data for the wt2 strain (AID 169);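 note: 0% = growth of vehicle-treated yeast cultures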; conditions: S. cerevisiae wt2 strain growth inhibition, active compounds read high
Procedure, shortened: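 Values express reduction in yeast growth under compound treatment, referenced to vehicle-treated cells.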

[12] = NCI Yeast Anticancer Drug Screen. Data for the sgs1 strain (AID 173);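 note: 0% = growth of vehicle-only control cultures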; conditions: S. cerevisiae sgs1 mutant, active compounds read high
Procedure, shortened: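 Treat defined-mutant yeast with compound; measure growth; calculate inhibition relative to vehicle-treated cells.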

[13] = NCI Yeast Anticancer Drug Screen. Data for the mlh1 rad18 strain (AID 175); conditions: S. cerevisiae mlh1 rad18 strain growth inhibition, active compounds read high
Procedure, shortened: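 Test agents were incubated with a yeast strain of defined genotype (DNA damage repair defect). Inhibition of growth was derived by comparison with vehicle-exposed cultures.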

[14] = NCI Yeast Anticancer Drug Screen. Data for the rad18 strain (AID 177); conditions: S. cerevisiae rad18 mutant growth inhibition, active compounds read high
Procedure, shortened: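 A genetically defined yeast mutant impaired in DNA damage repair was treated with test compounds, then its growth was measured against cultures receiving vehicle alone.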

[15] = NCI Yeast Anticancer Drug Screen. Data for the mgt1 strain (AID 153); conditions: S. cerevisiae mgt1 mutant growth inhibition, active compounds read high
Procedure, shortened: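 Genetically defined yeast (mgt1) treated with compound; inhibition of growth expressed against vehicle-treated controls.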

[16] = NCI Yeast Anticancer Drug Screen. Data for the mlh1 strain (AID 171);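 note: 0% = growth of vehicle-treated control cultures of the same strain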; conditions: S. cerevisiae mlh1 strain growth inhibition, active compounds read high
Procedure, shortened: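 Steps: expose the defined-mutant yeast strain to compound; expose a parallel culture to vehicle; measure growth; express compound effect as inhibition relative to the vehicle culture.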

[17] = at 5.0 µM (retest, dose inferred, filed as 0.5)
[18] = at 50.0 µM (retest, dose inferred, filed as 5.0)

Measured: growth inhibition

CC[C@]1(O)CC(OC2CC(N(C)C)C(O)C(C)O2)c2c(cc3c(c2O)C(=O)c2c(O)cccc2C3=O)[C@@H]1C(=O)OC (stereo partly specified)
inactive: [1]; at 1.2 µM 31% | [2]; at 1.2 µM -2% | [2]; at 3.7 µM -4% | [2]; at 11.0 µM -1% | [3]; at 1.2 µM 6% | [3]; at 3.7 µM 12% | [3]; at 11.0 µM 40% | [4]; at 1.2 µM 33% | [4]; [17] 50% | [5]; at 1.2 µM -16% | [5]; at 3.7 µM -14% | [5]; [17] 4% | [5]; at 11.0 µM 7% | [6]; at 1.2 µM -12% | [6]; at 3.7 µM -18% | [6]; at 11.0 µM 0% | [7]; [17] 36% | [8]; at 1.2 µM -37% | [8]; at 3.7 µM -6% | [8]; at 11.0 µM 12% | [9]; [17] 15% | [10]; at 1.2 µM 33% | [10]; at 3.7 µM 32% | [10]; [17] 21% | [10]; at 11.0 µM 36% | [11]; at 1.2 µM -6% | [11]; at 3.7 µM -6% | [11]; at 11.0 µM 41% | [12]; at 1.2 µM -8% | [12]; at 3.7 µM -2% | [12]; at 11.0 µM 14% | [13]; [17] 22% | [14]; at 1.2 µM 6% | [14]; at 3.7 µM -9% | [14]; at 11.0 µM 2%
active: [1]; at 3.7 µM 77% | [1]; at 11.0 µM 86% | [1]; at 33.0 µM 94% | [1]; at 100.0 µM 96% | [2]; at 33.0 µM 91% | [2]; at 100.0 µM 96% | [3]; at 33.0 µM 70% | [3]; at 100.0 µM 89% | [4]; at 3.7 µM 75% | [4]; at 11.0 µM 87% | [4]; at 33.0 µM 96% | [4]; [18] 95% | [4]; at 50.0 µM 91.6% | [4]; at 100.0 µM 97% | [5]; at 33.0 µM 79% | [5]; [18] 95% | [5]; at 50.0 µM 93% | [5]; at 100.0 µM 95% | [6]; at 33.0 µM 81% | [6]; at 100.0 µM 96% | [7]; [18] 96% | [7]; at 50.0 µM 93% | [8]; at 33.0 µM 89% | [8]; at 100.0 µM 95% | [9]; [18] 92% | [9]; at 50.0 µM 90.4% | [10]; at 33.0 µM 93% | [10]; [18] 97% | [10]; at 50.0 µM 92% | [10]; at 100.0 µM 98% | [11]; at 33.0 µM 95% | [11]; at 100.0 µM 97% | [12]; at 33.0 µM 92% | [12]; at 100.0 µM 96% | [13]; [18] 95% | [13]; at 50.0 µM 91% | [14]; at 33.0 µM 95% | [14]; at 100.0 µM 97%

O=C1c2ccccc2C(=O)C(Cl)C1Cl (stereo unspecified)
active: [1]; at 11.0 µM 88% | [1]; at 33.0 µM 99% | [1]; at 100.0 µM 98% | [2]; at 11.0 µM 72% | [2]; at 33.0 µM 99% | [2]; at 100.0 µM 99% | [3]; at 11.0 µM 98% | [3]; at 33.0 µM 99% | [3]; at 100.0 µM 98% | [15]; at 11.0 µM 99% | [15]; at 33.0 µM 99% | [15]; at 100.0 µM 99% | [4]; at 11.0 µM 98% | [4]; at 33.0 µM 99% | [4]; [18] 99% | [4]; at 50.0 µM 99.2% | [4]; at 100.0 µM 99% | [5]; at 11.0 µM 90% | [5]; at 33.0 µM 99% | [5]; [18] 99% | [5]; at 50.0 µM 99.4% | [5]; at 100.0 µM 99% | [7]; [18] 99% | [7]; at 50.0 µM 99.5% | [8]; at 11.0 µM 71% | [8]; at 33.0 µM 99% | [8]; at 100.0 µM 98% | [9]; [18] 99% | [9]; at 50.0 µM 99.1% | [10]; [17] 88% | [10]; at 11.0 µM 98% | [10]; at 33.0 µM 99% | [10]; [18] 99% | [10]; at 50.0 µM 99.3% | [10]; at 100.0 µM 99% | [11]; at 11.0 µM 82% | [11]; at 33.0 µM 99% | [11]; at 100.0 µM 99% | [16]; at 11.0 µM 93% | [16]; at 33.0 µM 99% | [16]; at 100.0 µM 99% | [12]; at 11.0 µM 89% | [12]; at 33.0 µM 99% | [12]; at 100.0 µM 99% | [13]; [18] 99% | [13]; at 50.0 µM 99.3% | [14]; at 11.0 µM 91% | [14]; at 33.0 µM 99% | [14]; at 100.0 µM 99%
inactive: [1]; at 1.2 µM 1% | [1]; at 3.7 µM 15% | [2]; at 1.2 µM 7% | [2]; at 3.7 µM 18% | [3]; at 1.2 µM 7% | [3]; at 3.7 µM 36% | [15]; at 1.2 µM 7% | [15]; at 3.7 µM 13% | [4]; at 1.2 µM 5% | [4]; at 3.7 µM 36% | [4]; [17] 29% | [5]; at 1.2 µM 9% | [5]; at 3.7 µM 22% | [5]; [17] 34% | [7]; [17] 33% | [8]; at 1.2 µM 4% | [8]; at 3.7 µM 10% | [9]; [17] 10% | [10]; at 1.2 µM 13% | [10]; at 3.7 µM 35% | [11]; at 1.2 µM 9% | [11]; at 3.7 µM 24% | [16]; at 1.2 µM 1% | [16]; at 3.7 µM 4% | [12]; at 1.2 µM 4% | [12]; at 3.7 µM 15% | [13]; [17] 21% | [14]; at 1.2 µM 1% | [14]; at 3.7 µM 10%

From PubChem BioAssay (NCI)
